Experimental data: PubChem BioAssay AID652015 (National Center for Advancing Translational Sciences (NCATS), 2013)
Results filed as inconclusive are left out. The source made the active and inactive calls. The call rests on the fitted dose curve; in most records, active means well fitted inhibition curve with a large enough effect; inconclusive means small, poorly fitted or top-dose-only effect; inactive means no such curve, though single readings can be large or run the other way.

Each molecule was assayed against Coelenterazine h 2-monooxygenase (Renilla reniformis) (UniProt P27652) (assay: qHTS Assay for Inhibitors of Sea Pansy Luciferase from the GSK Published Protein Kinase Inhibitor Set). Conditions: purified Renilla luciferase, luminescence; series mostly up to 57.5 µM.
Chain of Coelenterazine h 2-monooxygenase (Renilla reniformis) (P27652 whole entry, looked up): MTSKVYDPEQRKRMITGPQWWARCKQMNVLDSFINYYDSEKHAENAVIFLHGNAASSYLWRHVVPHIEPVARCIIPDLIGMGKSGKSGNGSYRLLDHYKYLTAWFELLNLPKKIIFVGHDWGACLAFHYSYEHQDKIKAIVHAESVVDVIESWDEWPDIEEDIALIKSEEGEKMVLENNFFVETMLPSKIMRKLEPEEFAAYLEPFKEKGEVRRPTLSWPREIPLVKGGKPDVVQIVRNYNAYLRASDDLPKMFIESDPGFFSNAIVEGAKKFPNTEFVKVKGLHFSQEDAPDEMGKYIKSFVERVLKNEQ
Method in brief: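 qHTS (roughly 60 uM down to 300 pM) against 1 nM Renilla luciferase, substrate coelenterazine h 5 uM, Tris acetate pH 7.5 buffer with NaCl, Tween-20 and BSA. Luminescence measured after an average 2 min incubation.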

Potency, inactive:
CS(=O)(=O)CCNCc1ccc(-c2ccc3ncnc(Nc4ccc(OCc5cccc(F)c5)c(C(F)(F)F)c4)c3c2)o1
CCn1c(-c2nonc2N)nc2c(C#CC(C)(C)O)ncc(OC3CCNCC3)c21
Fc1ccc(Oc2nccc(-c3c(-c4ccc(F)cc4)ncn3C3CCNCC3)n2)cc1
Fc1ccc(-c2ncn(C3CCNCC3)c2-c2ccnc(Oc3cccc(F)c3)n2)cc1
CNC(=O)c1cccc(C#Cc2cncnc2Nc2ccc(OCc3cccc(F)c3)c(Cl)c2)c1
Nc1nccc(-c2c(-c3ccc(F)cc3)ncn2CCCN2CCOCC2)n1
COc1cc(C=NNc2ncnc3c2cnn3C(C)C)ccc1O
COc1cccc(-n2ncc3c(NN=Cc4ccncc4)ncnc32)c1
Cc1cc(O)cc(C)c1C=Cc1cncc(C(=O)OC(C)(C)C)c1
CS(=O)(=O)CCNCc1nc(-c2ccc3ncnc(Nc4ccc(OCc5cccc(C(F)(F)F)c5)cc4)c3c2)cs1
NC(=O)c1cc(-c2ccncc2)cc(-c2ccccc2)c1N
COc1ccc(-c2ccc3c(NC(=O)C4CC4)n[nH]c3n2)cc1
FC(F)(F)c1cccc(Nc2nccc(-c3cnn4nc(-c5ccccc5)ccc34)n2)c1
NC(=O)c1ccc(Oc2nccc(-c3c(-c4ccc(F)cc4)ncn3C3CCNCC3)n2)cc1
O=S(=O)(CCOCc1ccc(-c2ccc3ncnc(Nc4ccc(OCc5cccc(F)c5)c(Cl)c4)c3c2)o1)c1ccccc1
Nc1nccc(C#Cc2cncnc2Nc2ccc(OCc3cccc(F)c3)c(Cl)c2)n1
O=C(Nc1n[nH]c2cc(-c3ccc(F)cc3)ccc12)C1CC1
COc1ccc(-c2nn3ncccc3c2-c2ccnc(Nc3cccc(C(F)(F)F)c3)n2)cc1
CNC(=O)c1cc(-c2ccc(F)cc2)cc(-c2ccc(S(=O)(=O)N3CCCC3)cc2)c1N
Nc1nonc1-c1nc2cnccc2n1C1CCCCC1
CCn1c(-c2nonc2N)nc2cnc(Oc3cccc(NC(=O)c4ccc(N(C)C)cc4)c3)cc21
CN1CCC(C(=O)Nc2n[nH]c3nc(-c4ccc(O)cc4)c(Br)cc23)CC1
CC(=O)Nc1cccc(C#Cc2cncnc2Nc2ccc(OCc3cccc(F)c3)c(Cl)c2)c1
